# High-throughput results as filed in PubChem BioAssay.
# Pol beta inh – DNA polymerase beta (human) inhibition | P06746 | Pol beta primer extension/strand displacement, fluorescence kinetic | Potency, µM (series often up to 114 µM), inactives show at the top dose activity change, negative = inhibition, most hits filed as inhibitors | 340,000 tested, 1.3% active | AID 485314; further: on the % scale 0 is the no-effect control and ±100 the full control effect
#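 Kinetic readout of DNA synthesis with strand displacement by Pol beta. Compound and 10 nM enzyme sit 15 min at room temperature; 50 nM substrate starts the reaction, read immediately and at 10 min.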
# POLK inh – inhibitors of human DNA polymerase kappa | purified Pol kappa, fluorescent DNA synthesis assay, 10 min | Potency, µM (titrated, usually from 107 µM), without a hit: at the highest dose activity, negative = inhibition, hits mostly inhibitors | 400,000 tested, 0.53% active | AID 588579; further: on the % scale 0 is the no-effect control and ±100 the full control effect
# Target sequence (Q9UBT6 whole entry, looked up): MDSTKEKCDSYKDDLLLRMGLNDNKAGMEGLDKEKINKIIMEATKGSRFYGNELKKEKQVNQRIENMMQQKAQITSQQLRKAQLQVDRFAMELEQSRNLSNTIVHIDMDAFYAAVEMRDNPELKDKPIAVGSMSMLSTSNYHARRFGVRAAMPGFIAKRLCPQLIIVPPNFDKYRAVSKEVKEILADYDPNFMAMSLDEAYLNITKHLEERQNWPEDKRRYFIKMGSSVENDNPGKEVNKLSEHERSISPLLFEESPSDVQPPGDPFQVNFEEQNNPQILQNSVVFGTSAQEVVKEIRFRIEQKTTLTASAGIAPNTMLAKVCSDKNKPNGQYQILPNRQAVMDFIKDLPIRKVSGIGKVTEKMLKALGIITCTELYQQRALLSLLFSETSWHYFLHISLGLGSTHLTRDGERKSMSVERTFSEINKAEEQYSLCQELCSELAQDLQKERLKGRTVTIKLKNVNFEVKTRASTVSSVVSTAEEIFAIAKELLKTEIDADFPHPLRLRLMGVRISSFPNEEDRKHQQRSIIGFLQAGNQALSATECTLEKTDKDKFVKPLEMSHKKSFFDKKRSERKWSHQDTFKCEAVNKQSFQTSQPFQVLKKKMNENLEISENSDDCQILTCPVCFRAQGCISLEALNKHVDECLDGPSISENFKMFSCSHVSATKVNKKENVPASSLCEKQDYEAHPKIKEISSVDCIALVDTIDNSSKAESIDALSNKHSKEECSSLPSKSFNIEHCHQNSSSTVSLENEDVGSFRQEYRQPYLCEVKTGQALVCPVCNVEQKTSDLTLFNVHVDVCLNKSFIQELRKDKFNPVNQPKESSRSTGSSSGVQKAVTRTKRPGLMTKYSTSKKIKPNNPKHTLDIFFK
#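 Kinetic fluorescence readout at 0 and 10 min followed reaction start with substrate at 50 nM final. Beforehand, enzyme (10 nM Pol kappa) stood 15 min with compound at room temperature; buffer-only wells were negative controls.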
# WRN inhibitor – WRN helicase (human) inhibition | Q14191 | WRN helicase unwinding, fluorescent forked duplex, kinetic | Potency, µM (highest dose often 114 µM), for the others: at the top dose activity change, negative = inhibition, most hits filed as inhibitors | 360,000 tested, 0.46% active; further: on the % scale 0 is the no-effect control and ±100 the full control effect; nearly all actives have a fitted effect of over 55% in size
#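 Kinetic fluorescence helicase assay: unwinding of a quenched forked DNA duplex (100 nM final) with 2 mM ATP final raises red fluorescence (525/598 nm). Compounds sat 15 min at room temperature with 20 nM WRN beforehand.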
# POLI inh – blocks human DNA polymerase iota activity; Q9UNA4; Pol iota fluorescent replication assay, 10 min; Potency, µM (doses to about 115 µM), inactives show at the highest dose activity, negative = inhibition, hits mostly inhibitors; 390,000 tested, 1% active; AID 588590
#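 Fluorescent replication assay read twice, at 0 min and 10 min after adding 50 nM (final) substrate. Enzyme (10 nM) and compounds were first incubated 15 min at room temperature; enzyme-free buffer wells were negative controls.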
# POLH inh – blocks human DNA polymerase eta activity; Q9Y253; recombinant Pol eta, fluorescent DNA replication assay; Potency, µM (highest dose often 114 µM), for inactives: at the top dose activity change, negative = inhibition, actives largely listed as inhibitors; 390,000 tested, 1.2% active; AID 588591; further: on the % scale 0 is the no-effect control and ±100 the full control effect
#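 Pol eta (10 nM) was preincubated with compounds for 15 min at room temperature, after which fluorescent replication substrate (50 nM final) was added to start the reaction. Fluorescence was read kinetically at 0 and 10 min.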
# * hit, by the source's call; ? = inconclusive; · = not tested or not shown; [ ] = remark or other dose. The list is not random: actives were taken first. Their share in the collection is about 2.3%. The call rests on the fitted dose curve; in most records, active means well fitted curve in the direction sought with a large enough effect; inconclusive means small, poorly fitted or top-dose-only effect, or another doubt; inactive means no such curve, though single readings can be large; an effect the other way counts as inactive or inconclusive. Potency means the concentration at half of the fitted maximal effect.
SMILES,Pol beta inh,POLK inh,WRN inhibitor,POLI inh,POLH inh
COc1ccc(NC(=O)c2c(NCc3ccc(C)o3)sc3c2CCCCC3)c(OC)c1,-3%,-15%[60.1 µM],·,?,-8%
Cc1ccc(N/C(C(Cl)=C(Cl)Cl)=C(/Cl)[N+](=O)[O-])c(C)c1,-2%,0%,2%,16µM*,-10%
O=c1c(O[C@H]2O[C@@H](CO)[C@H](O)[C@@H](O)[C@@H]2O)c(-c2ccc(O)cc2)oc2cc(O)cc(O)c12,·,-8%,12%,-1%,?
O=C(Nc1cccc(NC(=O)c2cccs2)c1)c1ccc(Br)o1,22%,-11%,-6%,45%,2%
C/C(=N\NC(=O)c1ccc(N2CCCC2=O)cc1)c1ccc(O)cc1O,-2%,-21%,-10%[11.6 µM],45µM*,-4%
NC(=O)COc1ccc2cc(-c3ccccc3)c(=O)oc2c1,35%,-32%,-2%,-14%,-12%
COc1ccc(OC)c(NC(=O)c2cnn(-c3ccc(C)cc3)c2C2CCNCC2)c1,3%,-22%,·,52%,-12%
CSc1ccc(NC(=O)CSc2nc3[nH]c(=O)cc(O)c3s2)cc1,·,56µM*,?,?,40µM*
CN(Cc1ccccc1)C(=O)c1ccc(CSc2nc3cccnc3n2Cc2ccccc2F)cc1,-2%,-6%,·,-6%,-10%
COCCN(C(=O)COC(=O)/C=C/c1ccco1)c1c(N)n(Cc2ccccc2)c(=O)[nH]c1=O,28µM*,-32%,1%[11.6 µM],?,?
CNc1ccc(/C=C2\C=Cc3ccccc32)cc1OC,·,-18%,·,1%,·
CCc1ccc(N=C2NC(=O)CC(C(=O)Nc3ccc(OC)cc3)S2)cc1 (stereo unspecified),18µM*,-17%,·,-8%,?
CCN(CC)S(=O)(=O)c1cc(NC(=O)c2ccc3c(c2)NC(=O)C(C)S3)ccc1C (stereo unspecified),·,-1%,-3%[11.6 µM],-15%,56µM*
COc1ccc(NS(=O)(=O)c2ccc(OC)c(N(C)S(=O)(=O)c3ccc(Cl)cc3)c2)cc1,-17%,-14%,-17%,89µM*,-20%
O=C(NCc1ccccc1C(F)(F)F)c1cccc2c1C(=O)c1ccc(N3CCOCC3)cc1S2(=O)=O,·,-3%,-25%[11.6 µM],?,?
O=S1(=O)NCC23CCC(CC21)O3 (stereo unspecified),·,2%,·,-17%,·
N#CC1=C(S)N(c2ccccc2)C(c2ccc(-c3ccccc3Cl)o2)NC1=O (stereo unspecified),-13%,-7%,-29%,1%,45µM*
COc1ccc2nccc(/C=C/c3ccc(N(C)C)cc3)c2c1,·,1%,·,3%,·
Cc1[nH]n(-c2ccc(Br)cc2)c(=O)c1C=Nc1ccc(S(=O)(=O)Nc2nccs2)cc1,?,-17%,-19%[57.1 µM],?,45µM*
CC(C)C[C@H](NC(=O)[C@H](C)NC(=O)CNC(=O)[C@H](CCCCN)NC(=O)[C@H](CCCN=C(N)N)NC(=O)[C@H](C)NC(=O)[C@H](Cc1ccccc1)NC(=O)[C@@H](N)CCCN=C(N)N)C(=O)N[C@@H](CCCN=C(N)N)C(=O)N[C@@H](CCC(N)=O)C(=O)N[C@@H](CCCCN)C(=O)N[C@@H](CC(N)=O)C(=O)N[C@H](C(N)=O)C(C)C,·,-11%[60.1 µM],·,·,·
COc1ccccc1NC(=O)N1CCN(c2nnc(C)c3c(C)n(-c4ccccc4)nc23)CC1,1%,-4%[60.1 µM],·,-2%,-9%
Cc1ccc(C2C(C#N)=C(N)Oc3n[nH]c(-c4cccnc4)c32)o1 (stereo unspecified),9%,7%,2%,28µM*,-9%
CC(C)(C)n1ncc2c(=O)n(Cc3cc(F)c(F)cc3Cl)cnc21,·,8%,·,9%,·
C=CCNS(=O)(=O)c1cc2c3c(c1)CCN3C(=O)CC2,1%,79µM*,4%[11.6 µM],28µM*,-4%
CC(=O)c1cccc(NC(=O)CSc2nc(C3CC3)nc3ccccc23)c1,?,-35%,-28%,25µM*,-18%
SMILES,Pol beta inh,POLK inh,WRN inhibitor,POLI inh,POLH inh
Cc1ccc(NCc2ccccc2OCc2ccccc2F)cc1,-1%,-11%,-3%,4%,6%
CCOCCc1nnc(NC(=O)Cc2ccc(Br)cc2)s1,89µM*,-4%,-11%,-4%,-9%
CCN(CC)c1ccc2cc(-c3nnc(-c4cccc(Cl)c4)o3)c(=O)oc2c1,31%,?,·,89µM*,-18%
CC(C)C(=O)Nc1cccc(-c2nc3ccccc3o2)c1,?,-1%,9%,2%,-14%
COc1ccc(Cl)cc1NC(=O)CSc1cn(CC(=O)N2CCCCCC2)c2ccccc12,-1%,-38%,·,?,-7%
O=C(COC(=O)c1ccc([N+](=O)[O-])s1)NC(=O)NCc1ccccc1,7.9µM*,-19%,-12%,?,-7%
CCOC(=O)C1=C(C)N=C2SC(C(=O)OC)=CC(=O)N2C1c1ccc(OC)cc1 (stereo unspecified),-19%,-24%,0%[11.6 µM],89µM*,-13%
Cc1cnc(C(=O)OCC(=O)c2csc(N3CCCCC3)n2)cn1,45µM*,-24%,?,?,25µM*
COc1ccc(C(C)NC(=O)CN(c2cc(OC)ccc2OC)S(=O)(=O)c2ccccc2)cc1 (stereo unspecified),20µM*,-32%,·,?,?
CCC(C)Sc1nc2c(c(=O)[nH]1)C(c1cccs1)C1=C(CCCC1=O)N2 (stereo unspecified),25µM*,-42%,-22%[57.1 µM],?,?
Cc1cc(Nc2sc(C(=O)c3ccc(F)cc3)c(N)c2C(=O)Nc2ccc(F)cc2)ccc1Cl,-1%,3%[60.1 µM],·,1%,-22%
O=C(NC1CCCCCC1)c1ccco1,5%,89µM*,4%[11.6 µM],32µM*,-4%
CCN(CC)S(=O)(=O)c1cccc(C(=O)N/N=C/c2c(C)nn(-c3ccccc3)c2Cl)c1,14µM*,0%,-13%,198%,-16%
Cc1nn(-c2ccccc2)c2sc(-c3nnc(SCC(=O)O)o3)cc12,-11%,-6%[60.1 µM],-32%[57.1 µM],-16%,89µM*
Cc1cc(C)cc(NC(=O)CSc2nc(-c3ccccc3)c3cc(F)ccc3n2)c1,43%,6%,·,-15%,4%
CC1=CCC2C(=O)N(c3nc4ccccc4n3C)C(=O)C2C1 (stereo unspecified),25µM*,-24%,-14%,?,?
CC(C)CN(C(=O)C1CC1)c1c(N)n(Cc2ccccc2)c(=O)[nH]c1=O,·,-7%,5%,34%,-11%
COC(=O)NNC(=O)COc1ccc(Br)c(C)c1,-5%,-24%,1%,24%,-18%
